# Hit rate of the full screen: of about 94,000 compounds, about 20 (0.02%) were called active. Roughly 1% stayed inconclusive and do not appear here. Calls come from the whole dose curve; as a rule, active = well fitted activation curve with a large enough effect; inconclusive = small, poorly fitted or top-dose-only effect; inactive = flat fitted curve, though single readings scatter. A selection follows.
# Assay: qHTS of alpha-syn Inhibitors: NCGC Sytravon Library Screen
# Details: S. cerevisiae alpha-synuclein toxicity rescue, BacTiter-Glo growth, 24 h; series mostly up to 46.1 µM
# Text: The goal of this project is to identify new chemical probes capable of reversing the toxicity associated with the Parkinson disease-related protein, alpha-synuclein. Compounds will be selected on their ability to restore growth in yeast cells expressing toxic levels of alpha-synuclein. These compounds will provide a complementary approach to deciphering the tangled mechanisms of toxicity and protection that we have uncovered through genome-wide genetic screens and are beginning to uncover in a large-scale proteomics analysis with mass spectroscopy. To this end, a miniaturized assay was developed to be screened against the Molecular Libraries Small Molecule Repository (MLSMR) to discover alpha-synuclein inhibitors. […] The phenotype of interest will be that of an Activator and this screen is run against the NCGC Sytravon Library collection. NIH Chemical Genomics Center [NCGC] NIH Molecular Libraries Probe Centers Network [MLPCN] MLPCN Grant: NS060957 Assay Submitter (PI): Susan Lindquist, Whitehead Institute/MIT
# Dispense 2.5 microL yeast galactose medium per 1536-well plate, pin compound, dispense 2.5 microL alpha-synuclein expressing yeast in galactose medium at OD600=0.02 (pregrown in raffinose medium to mid-log phase) per well, incubate for 24 hr at 30 deg C, and cell growth will be measured using 5 microL of Bactiter/Glo reagent to entire plate and read using Luminescence Protocol in ViewLux.
row,SMILES,outcome
1,COc1cc(CNC2CCCC2)c(Br)cc1OCc1ccccc1,inactive
2,Cc1ccc(C(=O)N[C@H](C(=O)N2CCN(c3ncccn3)CC2)C(C)C)cc1,inactive
3,Cc1nnc(SC(C(=O)c2ccccc2)c2ccccc2)[nH]c1=O (stereo unspecified),inactive
4,CCOC(=O)C1=C(CC)OC(N)=C(C#N)C1c1ccc(F)cc1F (stereo unspecified),inactive
5,COc1ccc(NC(=O)C2=C(C)NC(=O)NC2c2ccccc2[N+](=O)[O-])cc1 (stereo unspecified),inactive
6,NC(=O)CCN1CCN(S(=O)(=O)/C=C/c2ccccc2)CC1,inactive
7,COc1ccccc1N1CCN(CC(=O)NCCc2ccc(S(N)(=O)=O)cc2)CC1,inactive
8,O=C(O)Cc1csc(-c2cccc(Oc3ccccc3)c2)n1,inactive
9,O=C(CN1CCCCCC1)NCCN1C(=O)S/C(=C\c2ccccc2Cl)C1=O,inactive
10,CCOC(=O)c1cnn2c(SC)ncnc12,inactive
11,CCCCN1C(=O)C(CC(=O)NCc2cccs2)CC(C(=O)N2CCOCC2)=C1C (stereo unspecified),inactive
12,OCCC#Cc1ccc(CN2CCN(Cc3ccsc3)C(CCO)C2)cc1 (stereo unspecified),inactive
13,CCC(CC)C(=O)Nc1c2c(nn1-c1ccc(C)cc1)CS(=O)(=O)C2,inactive
14,Cc1cccc(NC(=O)CCn2c(=O)oc3ccccc32)c1,inactive
15,CCCCN(C(=O)CSCc1ccc(C)cc1)c1c(N)n(Cc2ccccc2)c(=O)[nH]c1=O,inactive
16,O=C(CN1CCCSc2ccccc21)N1CCN(S(=O)(=O)c2ccccc2)CC1,inactive
17,O=C(C1CCCO1)N1CCN(C(=O)C23CC4CC(CC(C4)C2)C3)CC1 (stereo unspecified),inactive
18,CCOC(=O)C(C(=O)c1ccccc1)C(c1ccccc1)c1nccc2ccccc12 (stereo unspecified),inactive
19,COc1cccc(N2CC(C(=O)NCc3n[nH]c(=O)c4ccccc34)CC2=O)c1 (stereo unspecified),inactive
20,CCCCS(=O)c1snnc1C (stereo unspecified),inactive
21,Cc1ccc(NC(=O)NC(=O)N(C2CCCCC2)S(=O)(=O)c2ccccc2)cc1,inactive
22,O=C(Nc1ccccc1C(=O)N1CCOCC1)c1ccc(CSc2ccccc2)cc1,inactive
23,CCN(CC)C(=O)C1=C(C)N(Cc2ccc(OC)cc2)C(=O)C(CC(=O)NCCCCc2ccccc2)C1 (stereo unspecified),inactive
24,CN(C)CCOCCOc1ccc(Cl)c2ccccc12,inactive
25,O=C(Nc1cccc([N+](=O)[O-])c1)Nc1ccc(Cl)cn1,inactive
26,O=C(NCC(F)(F)F)c1ccc(S(=O)(=O)NCCc2ccc3c(c2)OCCO3)cc1,inactive

row,SMILES,outcome
1,CC(=O)c1cnc(SCC(=O)O)nc1C,inactive
2,CN(C(=O)COC(=O)c1ccc(Br)o1)c1c(N)n(Cc2ccccc2)c(=O)[nH]c1=O,inactive
3,COc1ccc(CNC(=O)C2CCN(S(=O)(=O)c3ccc(SC)cc3)CC2)cc1,inactive
4,CCOC(=O)c1sc(NC(=O)c2sc(C)nc2C)nc1C,inactive
5,CCN(CC(=O)NCCc1ccccc1)S(=O)(=O)c1ccccc1,inactive
6,CCc1ccccc1OCC(=O)Nc1ccc2c(c1)OCCO2,inactive
7,CCN(CC)CCn1c2c(c(SCC(=O)Nc3ccc(C(C)C)cc3)nc1=O)CCC2,inactive
8,CCC(=O)c1ccc(OCC(=O)N(CC)CC2COc3ccccc3O2)cc1 (stereo unspecified),inactive
9,CC(=O)Nc1ccc2nc(NC(=O)CS(=O)(=O)c3ccc(F)cc3)sc2c1,inactive
10,COc1ccc(NC(=O)CCC(=O)Nc2cc(OC)c(NC(=O)c3ccco3)cc2OC)c(OC)c1,inactive
11,COc1cc(NC(=O)CN(C)S(=O)(=O)c2ccc3nc(C)sc3c2)cc(OC)c1,inactive
12,CCCCn1c(SCC(=O)N2CCOCC2)nc2c1c(=O)n(C)c(=O)n2C,inactive
13,CSc1nnc(C2CCCN(CC(=O)Nc3ccccc3N3CCOCC3)C2)n1C(C)C (stereo unspecified),inactive
14,Cc1cc2cc3n(c2nn1)N=C(Cl)CC3,inactive
15,CCOc1ccc(-c2n[nH]c(C)c2-c2ccccn2)c(O)c1,inactive
16,O=C(Nc1cc(F)ccc1F)c1ccc2c(=O)n3c(nc2c1)CCC3,inactive
17,COc1ccc(NC(=O)CC2C(=O)NC3CCCCC3N2C(=O)c2ccc(F)cc2)cc1 (stereo unspecified),inactive
18,O=C(Nc1ccc(F)c([N+](=O)[O-])c1)C1CCCO1 (stereo unspecified),inactive
19,CCOC(=O)c1[nH]cnc1C(=O)Nc1ccccc1C,inactive
20,O=C(c1ccccc1)N1CCN(C(=O)c2cc3nc(-c4ccccc4)cc(C(F)(F)F)n3n2)CC1,inactive
21,O=S(=O)(Nc1ccccc1Br)c1cccs1,inactive
22,O=C(Nc1ccccc1C(=O)N1CCCCC1)c1ccco1,inactive
23,COc1cccc(N2CC(NS(=O)(=O)c3cccs3)CC2=O)c1 (stereo unspecified),inactive
24,Cc1cn([C@H]2C[C@H](O)[C@@H](CNC(=O)[C@H](N)Cc3cccnc3)O2)c(=O)[nH]c1=O,inactive
25,COC(=O)c1cc(OCC(=O)NC2CCCc3ccccc32)cc(C(=O)OC)c1 (stereo unspecified),inactive
26,O=C(Cc1ccccc1)NNC1CC(=O)N(c2ccc(Br)cc2)C1=O (stereo unspecified),inactive

row,SMILES,outcome
1,CCOC(=O)C1=C(c2ccccc2)NC(=S)NC1c1ccc(Cl)cc1 (stereo unspecified),inactive
2,COc1ccc(-n2c(-c3ccc(Cl)cc3)n[nH]c2=S)c(OC)c1,inactive
3,COc1ccc(CC(=O)NC(C)CCc2ccccc2)cc1 (stereo unspecified),inactive
4,C/C(CC(=O)NC(C)c1ccccc1)=N\NC(N)=S (stereo unspecified),inactive
5,CN(C)c1ccc(C(=S)N2CCN(C(=S)Nc3ccc(Cl)cc3)CC2)cc1,inactive
6,CCCOc1ccc(/C=N/NC(=O)C2CC2)c(OCCC)c1,inactive
7,CCOC(=O)Cc1ncccc1C(=O)Nc1ccc(OC)cc1,inactive
8,COc1ccc(CN2C(=O)C(CC(=O)NCCCCc3ccccc3)CC(C(=O)N3CCOCC3)=C2C)cc1 (stereo unspecified),inactive
9,CCOC(=O)c1c(NC(=O)COC(=O)c2ccc(S(=O)(=O)C(F)F)cc2)sc(C(=O)N(C)C)c1C,inactive
10,CC(=O)Nc1ccc(C(=O)NNC(=O)CCCCC(=O)NNC(=O)c2ccc(NC(C)=O)cc2)cc1,inactive
11,O=C(O)CC12CC3CC(C1)CC(n1ncc(NCc4ccc(F)cc4)c(Cl)c1=O)(C3)C2,inactive
12,CCOc1cc2c(Cl)ncnc2c(OCC)c1OCC,inactive
13,COc1ccc(N2CCN(C(=O)[C@@H](NC(=O)c3cc(OC)cc(OC)c3)C(C)C)CC2)cc1,inactive
14,O=C(NCCOc1ccccc1)c1ccccc1F,inactive
15,O=C(CSc1nnc(CN2CCCC2)n1-c1ccc(F)cc1)c1ccc2c(c1)OCO2,inactive
16,C[C@H]1CN(c2ccc(Br)cc2)C(=O)[C@@H]1CC(=O)Nc1ccc(Br)cc1,inactive
17,COC(=O)CNC(=O)c1cc(-c2ccncc2)nc2ccccc12,inactive
18,O=C(NC1CCCC1)c1cc(-c2ccccc2)on1,inactive
19,CCOc1ccc(C(CC(=O)O)n2cnnn2)cc1OC (stereo unspecified),inactive
20,COCCN(Cc1nc(-c2ccc(C(F)(F)F)cc2)no1)C(C)C,inactive
21,CC(Nc1nc(C(F)(F)F)nc2ccccc12)c1cccs1 (stereo unspecified),inactive
22,CCc1noc(C)c1C(=O)OCC(=O)c1ccc(NC(=O)CC(C)C)cc1,inactive
23,CCc1nc2c(=O)[nH]cnc2o1,inactive
24,CN(Cc1ccc(F)cc1Cl)S(=O)(=O)c1cccs1,inactive
25,O=C(OCC(=O)N1CCCCCC1)c1cccc(Cl)c1Cl,inactive
26,O=C(CN1CCCCC1)NC(=O)Nc1ccccc1F,inactive

row,SMILES,outcome
1,Cc1ccc(O)c(NC(=O)c2cc(-c3ccco3)on2)c1,inactive
2,CCOC(=O)Cc1cc(=O)[nH]c(/N=C(\N)Nc2ccc(OC)cc2)n1,inactive
3,COc1ccccc1N(C)C(=O)c1cc(S(=O)(=O)N2CCc3ccccc32)cn1C,inactive
4,COc1ccc(-c2ccc3[nH]c4c(c3c2)CCN2C[C@H]3[C@H](C)ON(C)[C@H]3C[C@@H]42)cc1,inactive
5,CC(=O)Nc1ccccc1NC(=O)c1cc(C)cc(C)c1,inactive
6,O=C(COC(=O)Cc1ccc(Cl)cc1Cl)NCc1ccco1,inactive
7,Cc1cc(=O)c2ccc(NC(=O)c3ccccc3)cc2[nH]1,inactive
8,Cc1cc2c3ccccc3[nH]c(=O)n2n1,inactive
9,COc1cccc(COC(=O)C2CCN(S(=O)(=O)c3cccs3)CC2)c1OC,inactive
10,CSc1nc(-c2ccco2)nn1C(=O)c1ccccc1Cl,inactive
11,COc1ccc(C=C2CCC3C(CCCC34OCCO4)C2=O)cc1 (stereo unspecified),inactive
12,Cc1cccc(NC(=O)c2cc([N+](=O)[O-])ccc2N2CCN(C)CC2)c1,inactive
13,CCN(CCNC(=O)C1=C(C)C(=O)OC12CCC(C)CC2)c1ccccc1 (stereo unspecified),inactive
14,CCCCN1C(=O)C(CC(=O)NC(c2ccccc2)c2ccccc2)CC(C(=O)N2CCOCC2)=C1C (stereo unspecified),inactive
15,COCCn1c(C)cc(C(=O)COC(=O)/C=C/c2cccc(OC)c2)c1C,inactive
16,C[C@@H]1CN([C@@H](C)CO)C(=O)c2cc(NS(C)(=O)=O)ccc2O[C@@H](C)CCCCO[C@H]1CN(C)C(=O)Nc1ccc2c(c1)OCO2,inactive
17,COc1ccc(C(=O)COC(=O)CNC(=O)c2cccs2)cc1Br,inactive
18,Cc1ccccc1NS(=O)(=O)CCCCC(Cl)(Cl)Cl,inactive
19,CC1CCN(C(=O)CCNC(=O)c2ccccc2)CC1,inactive
20,CC(C)CN(C(=O)COC(=O)c1ccc2ccccc2c1)c1c(N)n(Cc2ccccc2)c(=O)[nH]c1=O,inactive
21,COc1ccc(/C=C(\NC(=O)c2ccccc2)C(=O)NCCN2CCOCC2)cc1OC,inactive
22,Cc1ccc(SCCC(=O)Nc2cc(C)on2)cc1,inactive
23,Cc1onc(-c2ccccc2Cl)c1C(=O)OCc1nnc(-c2ccccc2)o1,inactive

# Source: PubChem BioAssay AID1347070 (National Center for Advancing Translational Sciences (NCATS), 2019)
